According to PubChem BioAssay (NCI):
“And” between values parts separate entries of the source, which are not always exact repeats. Equal values may be shown once. About 83,000 compounds went through this panel and 20% of them were active in at least one assay; those are over-represented in the sample as a whole.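 Assay: single dose, 48 h. Readout: percent growth (0 = no net growth; negative = cell death). Active: <10.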 The source made the active and inactive calls.

Assays:
Assay in all cases: NCI-60 one-dose screen, 48 h (100 = growth as untreated, 0 = no growth, -100 = all killed)
[1] = test system: NCI-H23 lung
[2] = test system: NCI-H226 lung
[3] = test system: NCI-H322M lung; conditions: 10 µM unless noted
[4] = test system: HOP-62 NSCLC
[5] = test system: NCI-H460 lung
[6] = test system: HOP-92 NSCLC
[7] = test system: NCI-H522 lung
[8] = test system: A549/ATCC NSCLC
[9] = test system: 786-0 renal
[10] = test system: COLO 205 colon
[11] = test system: DU-145 prostate
[12] = test system: K-562 leukemia
[13] = test system: MALME-3M melanoma
[14] = test system: MDA-MB-231 breast
[15] = test system: RXF 393 renal
[16] = test system: SF-268 CNS
[17] = test system: SF-295 CNS
[18] = test system: SF-539 CNS
[19] = test system: UACC-257 melanoma
[20] = test system: M14 melanoma

Measured: growth

CC(=O)/C=C/c1ccc(N(CCO)Cc2ccc(C(C)(C)C)cc2)cc1
inactive: [1]; 10 µM 75.5% | [2]; 10 µM 72.9% | [4]; 10 µM 78.6% | [5]; 10 µM 74.4% | [6]; 10 µM 54.7% | [7]; 10 µM 70.1% | [8]; 10 µM 66.3% | [9]; 10 µM 87.5% | [10]; 10 µM 90.1% | [11]; 10 µM 78% | [12]; 10 µM 54.6% | [13]; 10 µM 84.5% | [14]; 10 µM 77.5% | [15]; 10 µM 87.5% | [16]; 10 µM 78.9% | [17]; 10 µM 63.5% | [18]; 10 µM 86.9% | [19]; 10 µM 80.8% | [20]; 10 µM 69.4%
active: [1]; 100 µM -70.7% | [2]; 100 µM -78.1% | [3] -98.7% [100 µM] | [4]; 100 µM -92.7% | [5]; 100 µM -86% | [6]; 100 µM -94.5% | [7]; 100 µM -71% | [8]; 100 µM -99.3% | [9]; 100 µM -93.4% | [10]; 100 µM -76.6% | [11]; 100 µM -99.7% | [12]; 100 µM -49.3% | [13]; 100 µM -85.8% | [14]; 100 µM -90.4% | [15]; 100 µM -75.9% | [16]; 100 µM -82.2% | [17]; 100 µM -84.9% | [18]; 100 µM -96.4% | [19]; 100 µM -79.5% | [20]; 100 µM -84.9%

CCOc1ccc(C(=O)Cc2ccccc2)cc1
inactive: [1]; 10 µM unless noted 115% and 105% | [2]; 10 µM unless noted 99.1% | [3] 114% | [4]; 10 µM unless noted 97.3% and 121% | [5]; 10 µM unless noted 110% and 112% | [6]; 10 µM unless noted 108% and 102% | [7]; 10 µM unless noted 93.8% and 102% | [8]; 10 µM unless noted 98.9% and 99.4% | [9]; 10 µM unless noted 93.2% and 103% | [10]; 10 µM unless noted 120% and 125% | [11]; 10 µM unless noted 105% and 112% | [12]; 10 µM unless noted 108% and 103% | [13]; 10 µM unless noted 101% | [14]; 10 µM unless noted 113% and 102% | [15]; 10 µM unless noted 117% and 96.4% | [16]; 10 µM unless noted 110% and 117% | [17]; 10 µM unless noted 121% and 89.3% | [18]; 10 µM unless noted 101% and 116% | [19]; 10 µM unless noted 110% and 99.2%

CN1Cn2c(ccc2C(F)(F)F)C(=O)CS1(=O)=O
inactive: [1]; 10 µM unless noted 108% | [2]; 10 µM unless noted 111% | [3] 104% | [4]; 10 µM unless noted 100% | [5]; 10 µM unless noted 110% | [6]; 10 µM unless noted 102% | [7]; 10 µM unless noted 103% | [8]; 10 µM unless noted 108% | [9]; 10 µM unless noted 96.7% | [10]; 10 µM unless noted 116% | [11]; 10 µM unless noted 114% | [12]; 10 µM unless noted 110% | [13]; 10 µM unless noted 90.2% | [14]; 10 µM unless noted 106% | [15]; 10 µM unless noted 135% | [16]; 10 µM unless noted 108% | [17]; 10 µM unless noted 103% | [18]; 10 µM unless noted 94.3% | [19]; 10 µM unless noted 102%

Cc1cc(N2CCCCC2)nc(NCc2cc(Nc3ccnc4cc(Cl)ccc34)ccc2F)n1
active: [3] -12.7% | [4]; 10 µM unless noted -49.5% | [5]; 10 µM unless noted -22.7% | [6]; 10 µM unless noted -21.9% | [7]; 10 µM unless noted -57.9% | [8]; 10 µM unless noted 2.71% | [9]; 10 µM unless noted -80.1% | [10]; 10 µM unless noted -72.7% | [11]; 10 µM unless noted -1.6% | [12]; 10 µM unless noted -31.4% | [13]; 10 µM unless noted -75% | [14]; 10 µM unless noted -73.3% | [15]; 10 µM unless noted -66.2% | [16]; 10 µM unless noted -17.2% | [17]; 10 µM unless noted -84.5% | [18]; 10 µM unless noted -77.7% | [19]; 10 µM unless noted -64.4%
inactive: [1]; 10 µM unless noted 22.3% | [2]; 10 µM unless noted 68.2%

CC/C=C\C/C=C\C[C@H](O)C/C=C1/C(=O)C=C[C@@H]1C/C=C\CCCC(=O)OC
inactive: [3] 10.6%
active: [1]; 10 µM unless noted -19.9% | [2]; 10 µM unless noted -48.3% | [4]; 10 µM unless noted -30.3% | [5]; 10 µM unless noted -40% | [6]; 10 µM unless noted -23% | [7]; 10 µM unless noted -52.3% | [8]; 10 µM unless noted -23.7% | [9]; 10 µM unless noted -60.6% | [10]; 10 µM unless noted -69.4% | [11]; 10 µM unless noted 6.78% | [12]; 10 µM unless noted 3.6% | [13]; 10 µM unless noted -5.8% | [14]; 10 µM unless noted -5.48% | [15]; 10 µM unless noted -58.2% | [16]; 10 µM unless noted 8.53% | [17]; 10 µM unless noted -8.95% | [18]; 10 µM unless noted 1.23% | [19]; 10 µM unless noted -13.9%

CCCCC1=C(Br)C(=O)c2nc(C)ccc2C1=O
inactive: [1]; 10 µM unless noted 92.8% | [2]; 10 µM unless noted 91.2% | [3] 88.8% | [4]; 10 µM unless noted 89.9% | [5]; 10 µM unless noted 98.8% | [7]; 10 µM unless noted 62.5% | [8]; 10 µM unless noted 92% | [9]; 10 µM unless noted 95.2% | [10]; 10 µM unless noted 37.1% | [11]; 10 µM unless noted 101% | [12]; 10 µM unless noted 34% | [13]; 10 µM unless noted 83.6% | [14]; 10 µM unless noted 80.9% | [15]; 10 µM unless noted 90.4% | [16]; 10 µM unless noted 92.8% | [17]; 10 µM unless noted 103% | [18]; 10 µM unless noted 92.6% | [19]; 10 µM unless noted 94%
active: [6]; 10 µM unless noted -8.03%
